Reference: PubChem BioAssay (Tox21)
“And” between values parts separate entries of the source, which are not always exact repeats. Equal values may be shown once. Records with an inconclusive call do not appear. The source made the active and inactive calls. Unless noted, calls follow the shape of the dose curve; as a rule, active = well fitted curve in the direction sought with a large enough effect in the repeat runs; inconclusive = weak or mixed curves; inactive = no such curve, though single readings can be large; an effect the other way counts as inactive or inconclusive.

Key:
[1] = qHTS assay for small molecules that induce genotoxicity in human embryonic kidney cells expressing luciferase-tagged ATAD5 - cell viability (AID 651634; calls by dose curve; also: nearly all actives have a fitted effect of over 25% in size)
Procedure, shortened: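 Quantitative high-throughput format. HEK293T cells expressing ATAD5 fused to luciferase were plated at 2,000 cells/well and treated 15.5 hr with compound versus DMSO. Viability was determined by fluorescent live-cell protease substrate, 30 min at 37C.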

[2] = qHTS assay to test for compound auto fluorescence at 460 nm (blue) in HEK293 cells (AID 720678)
Procedure, shortened: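 Triamterene serves as the blue fluorophore standard. Compound signal at 405/460 nm is read in HEK293 wells (2,000 cells, 10% dialyzed FBS) after overnight treatment at 37C.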

[3] = qHTS assay to test for compound auto fluorescence at 590 nm (red) in HEK293 cells (AID 720679)
Procedure, shortened: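 We plated HEK293 cells in 10% dialyzed FBS medium, let them adhere for 4-5 hr, then added 23 nL compound. Overnight at 37C and 5% CO2 preceded fluorescence measurement at 540/590nm.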

[4] = qHTS assay to test for compound auto fluorescence at 460 nm (blue) in HEK293 cell free culture (AID 720681)
Procedure, shortened: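 Test compounds were pinned into cell-free culture medium (DMEM with 10% FBS) and fluorescence was read directly at Ex/Em 405/460 nm. Signals were expressed as fluorescence equivalents of triamterene, with DMSO vehicle as control.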

[5] = qHTS assay to test for compound auto fluorescence at 590 nm (red) in HEK293 cell free culture (AID 720683)
Procedure, shortened: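 Tox21 10K library compounds were pinned into cell-free DMEM with 10% FBS and fluorescence was read at excitation 540 nm. Activity is expressed as Rose Bengal sodium equivalency.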

[6] = qHTS assay to test for compound auto fluorescence at 460 nm (blue) in HepG2 cell free culture (AID 720685)
Procedure, shortened: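 Cell-free plates of MEM plus 10% FBS received 23 nL compound or DMSO vehicle; blue-channel (405/460 nm) intensity scored against triamterene as reference fluorophore.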

[7] = qHTS assay to test for compound auto fluorescence at 535 nm (green) in HepG2 cell free culture (AID 720686)
[8] = qHTS assay to identify small molecule antagonists of the glucocorticoid receptor (GR) signaling pathway - cell viability counter screen (AID 720693); also: nearly all actives have a fitted effect of over 55% in size
[9] = qHTS assay to identify small molecule antagonists of the androgen receptor (AR) signaling pathway - cell viability counter screen (AID 743033; also: nearly all actives have a fitted effect of over 45% in size)
[10] = qHTS assay to identify small molecule antagonists of the androgen receptor (AR) signaling pathway using the MDA cell line - cell viability counter screen (AID 743041; also: nearly all actives have a fitted effect of over 45% in size)
Procedure, shortened: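 In this qHTS counter assay, fluorescence intensity after CellTiter-Fluor addition indicated viability of MDA-kb2 AR-luc cells given compounds and R1881 for 16 h at 37C.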

[11] = qHTS assay to identify small molecule antagonists of the thyroid receptor (TR) signaling pathway (AID 743065); also: series mostly up to about 70 µM; nearly all actives have a fitted effect of over 55% in size
Procedure, shortened: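 GH3.TRE-Luc rat pituitary cells carrying two TR response elements driving luciferase were plated for 4 h, given compound plus 1 nM T3 (final), and incubated 23.5 h at 37 C. ONE-Glo luminescence measured reporter inhibition; CellTiter-Fluor fluorescence tracked cytotoxicity.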

[12] = tested on: thyroid hormone receptor (rat, GH3 cells); assay: qHTS assay to identify small molecule agonists of the thyroid receptor (TR) signaling pathway (AID 743066; calls by dose curve)
[13] = qHTS assay to identify small molecule antagonists of the estrogen receptor alpha (ER-alpha) signaling pathway - cell viability counter screen (AID 743074; calls by dose curve;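 also: HEK293 cells carrying ER-alpha-UAS-bla reporter stimulated with 17beta-estradiol; nearly all actives have a fitted effect of over 45% in size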)
[14] = qHTS assay to identify small molecule antagonists of the estrogen receptor alpha (ER-alpha) signaling pathway using the BG1 cell line - cell viability counter screen (AID 743081);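 also: compound given together with 17beta-estradiol as the ER stimulus; series mostly up to about 70 µM; nearly all actives have a fitted effect of over 45% in size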
Aromatase (Homo sapiens) = Aromatase (Homo sapiens) (UniProt P11511); assay: qHTS assay to identify aromatase inhibitors (AID 743083); also: series mostly up to about 70 µM; nearly all actives have a fitted effect of over 55% in size
Chain of Aromatase (Homo sapiens) (P11511 whole entry, looked up): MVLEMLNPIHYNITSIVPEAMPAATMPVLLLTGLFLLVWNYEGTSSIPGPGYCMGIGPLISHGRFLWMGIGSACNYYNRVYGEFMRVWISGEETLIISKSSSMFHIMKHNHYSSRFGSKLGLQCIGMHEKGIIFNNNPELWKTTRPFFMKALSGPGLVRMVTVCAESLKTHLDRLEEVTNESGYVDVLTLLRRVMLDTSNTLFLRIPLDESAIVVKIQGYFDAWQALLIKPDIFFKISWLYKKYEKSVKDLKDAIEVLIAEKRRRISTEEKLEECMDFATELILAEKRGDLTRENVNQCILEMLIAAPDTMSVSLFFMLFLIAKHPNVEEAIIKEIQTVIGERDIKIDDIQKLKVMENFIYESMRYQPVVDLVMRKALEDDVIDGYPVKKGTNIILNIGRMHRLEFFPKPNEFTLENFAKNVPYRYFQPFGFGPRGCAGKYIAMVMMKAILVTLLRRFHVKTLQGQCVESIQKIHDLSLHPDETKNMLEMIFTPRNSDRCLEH

[15] = qHTS assay to identify aromatase inhibitors - cell viability counter screen (AID 743084);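 also: cells stimulated with testosterone during compound exposure; nearly all actives have a fitted effect of over 55% in size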
[16] = qHTS assay to identify small molecule that activate the aryl hydrocarbon receptor (AhR) signaling pathway - cell viability counter screen (AID 743086)
Procedure, shortened: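 HepG2-AhR-luc (HG2L7.5c1) cells, 4000/well, were preincubated 5 h at 37C, exposed to compound in qHTS format for 24 hr at 37C, then given CellTiter-Fluor for 30 min; viability was read as fluorescence in the reporter wells.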

[17] = qHTS assay to identify small molecule phospholipidosis (PLD) inducers (AID 1259344; active = well fitted curve in the direction sought with a large enough effect; an effect the other way counts as inactive or inconclusive)
Procedure, shortened: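 After 4 h attachment on collagen I, HepG2 cells were dosed with compound alongside LipidTOX Red, kept 24 h at 37 C, fixed, and imaged for lamellar phospholipid pits.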

[18] = molecular target: Nuclear receptor subfamily 1 group I member 2 (Rattus norvegicus) (UniProt Q9R1A7); assay: Rat pregnane X receptor (rPXR) activation by small molecules, qHTS assay (AID 1346983); conditions: rPXR luciferase reporter cells, One-Glo luminescence, 24 h; max activation: stronger effect = higher value; also: nearly all actives have a fitted effect of over 20% in size
Chain of Nuclear receptor subfamily 1 group I member 2 (Rattus norvegicus) (Q9R1A7 whole entry, looked up): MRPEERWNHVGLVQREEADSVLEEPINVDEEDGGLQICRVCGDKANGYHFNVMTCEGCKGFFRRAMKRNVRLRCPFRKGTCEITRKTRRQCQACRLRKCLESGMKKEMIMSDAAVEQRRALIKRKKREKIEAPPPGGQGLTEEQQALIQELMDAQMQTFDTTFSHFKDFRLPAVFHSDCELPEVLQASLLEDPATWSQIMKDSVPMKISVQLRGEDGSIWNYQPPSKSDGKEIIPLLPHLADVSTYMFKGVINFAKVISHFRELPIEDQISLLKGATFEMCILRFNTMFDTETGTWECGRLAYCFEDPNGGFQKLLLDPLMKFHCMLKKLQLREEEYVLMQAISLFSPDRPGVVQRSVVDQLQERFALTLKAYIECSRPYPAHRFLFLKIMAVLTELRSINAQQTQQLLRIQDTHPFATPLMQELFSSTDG
Procedure, shortened: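 Cell-based rPXR luciferase reporter assay, 2,000 cells per well, rested 5hr at 37 C before compound addition in DMSO, then 24 hr at 37 C. One-Glo reagent was added and luminescence read after 30 min at room temperature.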

[19] = qHTS assay for small molecule agonists of the p53 signaling pathway - cell viability (AID 651633; calls by dose curve;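 also: p53RE-bla HCT reporter cells with a stable beta-lactamase p53 reporter; series mostly up to about 83 µM; nearly all actives have a fitted effect of over 30% in size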)
Procedure, shortened: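 p53RE-bla cells, seeded at 4,000 per well and rested 5 h at 37 C/5% CO2, received compounds in DMSO for 16 h at 37 C. CellTiter-Glo was then added, and luminescence was read after 30 min at room temperature to gauge cytotoxicity.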
% is scaled to controls: 0 for no effect and ±100 for the full control effect.

CN(C)[C@H](Cc1ccccc1)c1ccccc1
inactive: Potency [1] | Potency [2] | outcome [3] | Potency [4] | outcome [5] | Potency [6] | Potency [7] | Potency [8] | Potency [9] | Potency [10] | Potency [11] | Potency [12] | Potency [13] | Potency [14] | Potency (Aromatase (Homo sapiens)) | Potency [15] | Potency [16] | Potency [17] | max activation [18] 0.224%

COC1=CC=C2[C@H]3Cc4ccc(OC)c5c4[C@@]2(CCN3C)[C@H]1O5
inactive: Potency [19] | Potency [1] | Potency [2] | outcome [3] | Potency [4] | outcome [5] | Potency [6] | Potency [7] | Potency [8] | Potency [9] | Potency [10] | Potency [11] | Potency [12] | Potency [13] | Potency [14] | Potency (Aromatase (Homo sapiens)) | Potency [15] | Potency [16] | Potency [17] | max activation [18] -7.33%

C[N+]1([O-])[C@@H]2CC(OC(=O)[C@H](CO)c3ccccc3)C[C@H]1[C@@H]1O[C@@H]12 (stereo not given in full)
inactive: Potency [19] | Potency [1] | Potency [2] | outcome [3] | Potency [4] | outcome [5] | Potency [6] | Potency [7] | Potency [8] | Potency [9] | Potency [10] | Potency [11] | Potency [12] | Potency [13] | Potency [14] | Potency (Aromatase (Homo sapiens)) | Potency [15] | Potency [16] | Potency [17] | max activation [18] 6.47% and -0.453%

CCC(C)(S(=O)(=O)CC)S(=O)(=O)CC
inactive: Potency [19] | Potency [1] | Potency [2] | outcome [3] | Potency [4] | outcome [5] | Potency [6] | Potency [7] | Potency [8] | Potency [9] | Potency [10] | Potency [11] | Potency [12] | Potency [13] | Potency (Aromatase (Homo sapiens)) | Potency [15] | Potency [16] | Potency [17] | max activation [18] -2.56%

O=C(C[C@@H]1NCCC[C@H]1O)Cn1cnc2cc(Br)c(Cl)cc2c1=O
inactive: Potency [19] | Potency [1] | Potency [2] | outcome [3] | Potency [4] | outcome [5] | Potency [6] | Potency [7] | Potency [8] | Potency [9] | Potency [10] | Potency [12] | Potency [13] | Potency [14] | Potency (Aromatase (Homo sapiens)) | Potency [15] | Potency [16] | Potency [17] | max activation [18] 5.28%

C[N+]1(C)CCCCC1COC(=O)C(O)(c1ccccc1)c1ccccc1 (stereo not given)
inactive: Potency [19] | Potency [1] | Potency [2] | outcome [3] | Potency [4] | outcome [5] | Potency [6] | Potency [7] | Potency [8] | Potency [9] | Potency [10] | Potency [13] | Potency [14] | Potency (Aromatase (Homo sapiens)) | Potency [15] | Potency [16] | Potency [17] | max activation [18] 2.59%

CCON=O
inactive: Potency [19] | Potency [1] | Potency [2] | outcome [3] | Potency [4] | outcome [5] | Potency [6] | Potency [7] | Potency [8] | Potency [9] | Potency [10] | Potency [11] | Potency [12] | Potency [13] | Potency [14] | Potency (Aromatase (Homo sapiens)) | Potency [15] | Potency [16] | Potency [17] | max activation [18] -2.18%

C[C@]12CC[C@H]3[C@@H](CCC4=C(O)C(=O)CC[C@@H]43)[C@@H]1CC[C@@H]2OC(=O)CCC1CCCC1
inactive: Potency [19] | Potency [1] | Potency [2] | outcome [3] | Potency [4] | outcome [5] | Potency [6] | Potency [7] | Potency [8] | Potency [9] | Potency [10] | Potency [11] | Potency [12] | Potency [13] | Potency [14] | Potency (Aromatase (Homo sapiens)) | Potency [15] | Potency [16] | Potency [17] | max activation [18] -2.22%
